From PubChem
Only some compounds are listed: those with a hit (about 6.9% of all), similar ones and a draw of the others.
SW480 rereplic = A quantitative high throughput screen for small molecules that induce DNA re-replication in SW480 colon adenocarcinoma cells; 1.8% of 340,000 active; SW480 DNA re-replication, Hoechst DNA content imaging, 48 h; Potency, µM (doses to about 46.1 µM), inactives show at the highest dose re-replication activation, most hits filed as activators; further: potency means the concentration at half of the fitted maximal effect; % of control where 0% means no effect; nearly all actives have a fitted effect of over 55% in size
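Readout is total intensity of Hoechst-stained nuclei, excited at 405 nm and collected at 500-530 nm. Compound treatment lasted 48 hr at 37 C in 5% CO2 before staining.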
KB-3-1 cytotox = qHTS assay for MDR1-selective chemotherapeutics: Primary screen using the parental adenocarcinoma cell KB-3-1; Potency, µM (top dose mostly 46.1 µM), hits mostly cytotoxic; 1.4% of 400,000 active; KB-3-1 viability, CellTiter-Glo ATP luminescence, 72 h; further: potency means the concentration at half of the fitted maximal effect; on the % scale 0 is the no-effect control and ±100 the full control effect; nearly all actives have a fitted effect of over 60% in size
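Multi-concentration cytotoxicity screen in KB-3-1 cells grown in DMEM lacking phenol red with 10% FBS. After 72 h at 37 °C with compound, ATP-dependent luminescence was recorded.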
Giardia kill = Small Molecules that selectively kill Giardia lamblia: qHTS | Giardia lamblia trophozoite viability | activity change, % at 7.66 µM, hits read low | 0.15% of 340,000 active; in the data active means activity change below about -80%; inconclusive means between about -30% and that limit;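 further: parasites exposed to compound for two days anaerobically before the ATP read; on the % scale 0 is the no-effect control and ±100 the full control effect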
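Luminescence from cellular ATP indicates surviving trophozoites (100 cells/well) following 48 hrs anaerobic compound treatment at 37 deg C; signal develops 15-30 min at room temperature.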
KB-V1 MDR tox = qHTS assay for MDR1-selective chemotherapeutics: Primary screen using the drug-selected MDR subline cells KB-V1. AID 1347076, 2019. KB-V1 MDR cells viability, CellTiter-Glo, 72 h. 3.4% of 400,000 active. Potency, µM (titrated, usually from 46.1 µM), usual class: cytotoxic; further: potency means the concentration at half of the fitted maximal effect; on the % scale 0 is the no-effect control and ±100 the full control effect; nearly all actives have a fitted effect of over 60% in size
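Drug-selected KB-V1 cells, grown in DMEM lacking phenol red with 10% FBS, receive compound titrations; after three days at 37 degrees C, surviving cell ATP is quantified by CellTiter-Glo luminescence and responses normalized and curve-fitted.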
MCF10A rerep = A quantitative high throughput screen for small molecules that induce DNA re-replication in MCF 10a normal breast cells | MCF 10A DNA re-replication, Hoechst nuclear intensity, 48 h | Potency, µM (series often up to 46.1 µM), for the others: at the highest dose activity, positive = re-replication, actives largely listed as activators | 2.9% of 350,000 active; further: potency means the concentration at half of the fitted maximal effect; % of control where 0% means no effect; nearly all actives have a fitted effect of over 50% in size
ASM inhibitor = Inhibitors of Secretory Acid Sphingomyelinase (S-ASM): qHTS; Sphingomyelin phosphodiesterase (Homo sapiens), P17405; placental ASM, HMU-PC fluorogenic substrate, 60 min; Potency, µM (highest dose often 57.5 µM), for inactives: at the top dose activity change, negative = inhibition, most hits filed as inhibitors; 0.006% of 340,000 active; further: potency means the concentration at half of the fitted maximal effect
Target sequence (P17405 47-631 limits assumed): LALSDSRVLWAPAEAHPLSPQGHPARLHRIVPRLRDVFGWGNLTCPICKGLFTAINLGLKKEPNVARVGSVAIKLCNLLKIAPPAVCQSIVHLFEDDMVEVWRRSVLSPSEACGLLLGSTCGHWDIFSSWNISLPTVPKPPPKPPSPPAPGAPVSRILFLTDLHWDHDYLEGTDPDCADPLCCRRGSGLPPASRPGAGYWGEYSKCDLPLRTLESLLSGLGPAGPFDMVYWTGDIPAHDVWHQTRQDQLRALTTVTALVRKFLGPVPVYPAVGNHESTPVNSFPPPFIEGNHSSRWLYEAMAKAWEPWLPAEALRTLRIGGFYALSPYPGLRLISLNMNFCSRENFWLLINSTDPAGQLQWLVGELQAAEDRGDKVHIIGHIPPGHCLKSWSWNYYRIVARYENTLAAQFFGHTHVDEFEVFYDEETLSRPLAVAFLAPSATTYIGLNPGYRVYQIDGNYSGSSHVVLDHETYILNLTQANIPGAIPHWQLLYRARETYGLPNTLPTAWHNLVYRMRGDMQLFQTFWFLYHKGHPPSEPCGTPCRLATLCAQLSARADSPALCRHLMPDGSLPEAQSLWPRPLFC
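Fluorescence read-out (Ex 386 nm, Em 447 nm) after stopping the reaction at pH 10. Enzyme: ASM from human placenta; substrate HMU-PC0, 9 uM final; 60 min, 37 °C. Compound preincubation 10 min, ambient temperature.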
* hit, by the source's call; i = inactive; ? = inconclusive; nt = no result shown; ! = not confirmed by another sample; [ ] = another dose, or the depositor's remark. Unless noted, the call rests on the fitted dose curve; in most records, active means well fitted curve in the direction sought with a large enough effect; inconclusive means small, poorly fitted or top-dose-only effect, or another doubt; inactive means no such curve, though single readings can be large; an effect the other way counts as inactive or inconclusive.

SMILES | SW480 rereplic | KB-3-1 cytotox | Giardia kill | KB-V1 MDR tox | MCF10A rerep | ASM inhibitor
Cc1ccc(C(=O)NC(=S)N2CCN(c3cc(C)ccc3C)CC2)cc1 | -6% | i | -7 | ? | ? | -3%
Cc1cc2nn(-c3ccc(F)cc3)nc2cc1NC(=O)c1ccc(C(C)(C)C)cc1 | nt | i | nt | i | nt | nt
COc1cccc(/C=N/Nc2ncccc2[N+](=O)[O-])c1OC | 13% | ? | -5 | i | 6% | -10%
COc1cc(NC(=O)c2nccn2C)cc(C(=O)Nc2cccc(C(F)(F)F)c2)c1 | ? | i | -1 | 4.1µM*! | 6% | -3%
Fc1ccc(CNc2nc(-c3ccccc3)cc(C(F)(F)F)n2)cc1 | nt | i | nt | i | nt | nt
CC(NS(=O)(=O)c1ccccc1)C(c1cccs1)N1CCN(c2ccccc2)CC1 (centres undefined) | 5% | ? | 8 | 6.5µM* | ? | -5%
Cc1ccc2occ(CN3CCN(c4ccccc4)CC3)c(=O)c2c1 | -3% | i | -6 | 23µM* | ? | 6%
CC1=C(C(=O)Nc2ccccc2)C(c2ccccc2)n2nc(-c3ccco3)nc2N1 (centres undefined) | nt | i | nt | i | nt | nt
CC1CCCCC1NC(=O)c1ccco1 (centres undefined) | -5% | i | -8 | i | 0% | -1%
Cc1ccc(C)c(N2CCN(Cc3nnnn3C3CCCCC3)CC2)c1 | 14% | i | -17 | 23µM* | ? | 1%
CCOc1ccc(C(=O)Nc2ccc(-c3nc4ccccc4[nH]3)cc2)cc1Cl | nt | i | nt | ? | nt | nt
C=C1C(=O)OC2C1C(OC(=O)C(C)=CC)CC(=C)C1C(O)C3OC3(C)C21O (centres undefined) | 21µM* | i | 0 | i | 13µM* | 7%
Cc1ccc(-n2cnc3cc(C(=O)NCc4ccccc4Cl)ccc32)c(C)c1 | nt | i | nt | i | nt | nt
COc1cccc(NC2c3ccccc3C(=O)N2Cc2ccccc2Cl)c1 (centres undefined) | 21µM* | i | 16 | i | ? | -4%
COC(=O)c1cc(=O)n(Cc2ccco2)c(=Nc2ccc(F)cc2)s1 | 7% | ? | -10 | 23µM* | ? | -10%
COc1ccc(CNc2ccccc2C(=O)NCc2ccccc2)cc1COc1ccc(NC(C)=O)cc1 | nt | nt | 9 | nt | nt | nt
O=C(Nc1ccc(SC(F)F)cc1)c1ccc(F)cc1 | ? | i | -5 | i | 0.82µM* | 4%
COc1cccc(-n2nnnc2SCC(=O)N2CCCc3ccccc32)c1 | 12µM* | i | -1 | i | ? | -4%
Cc1cc2c(n1-c1ccc(C(=O)NCc3ccccc3Cl)cc1)CCCC2 | nt | i | nt | i | nt | nt
COc1ccc(/C=C/c2nc(-c3ccccc3O)n(-c3ccccc3)n2)cc1 | ? | i | 6 | 16µM* | 7% | -17%
NC1=NC(=O)/C(=C/c2ccc(-c3ccc(S(N)(=O)=O)cc3)o2)S1 | -9% | i | -12 | i | -11% | 147%
Cc1ccccc1CCNC(=O)c1ccc(NC(=O)N2CC(C)Sc3ccccc32)cc1 (centres undefined) | nt | i | nt | i | nt | nt
CCOC(=O)C1CCCN(S(=O)(=O)c2cc3c(cc2C)NC(=O)CO3)C1 (centres undefined) | nt | i | nt | i | nt | nt
CCC(C)NCCOCCOc1ccc(C)cc1Br (centres undefined) | 17% | i | 34 | i | -1% | 0%
CCCCCNCC(=O)Nc1cccc(C(=O)Nc2cccc(C(F)(F)F)c2)c1 | 18% | ? | -4 | 23µM* | ? | -9%
SMILES | SW480 rereplic | KB-3-1 cytotox | Giardia kill | KB-V1 MDR tox | MCF10A rerep | ASM inhibitor
COc1ccc(C(=O)Nc2ccc(NC(=O)c3ccco3)cc2)cc1 | 9.2µM* | i | 6 | i | -14% | -2%
O=[N+]([O-])c1ccc(/C=N/Nc2ncccc2[N+](=O)[O-])s1 | 2% | i | -93* | i | 12% | -7%
CCOC(=O)c1c(C)[nH]c(C)c1C(=O)COC(=O)c1cccc(C)c1O | 5% | i | 3 | 16µM* | ? | -10%
Cc1sc(NC(=O)c2sc3nc4c(C)cccc4cc3c2N)c(C#N)c1C | ? | ? | 26 | ? | ? | -4%
O=C(Nc1ccc(S(=O)(=O)N2CCOCC2)cc1)c1ccco1 | -8% | i | -11 | i | -11% | 0%
Cc1c(C(=O)Nc2ccc(Br)cc2)cnn1C | 0% | i | -7 | i | 2% | 1%
O=C(COC(=O)CNC(=O)c1ccccc1Cl)Nc1cc(C(F)(F)F)ccc1Cl | 4% | i | 77 | i | 15µM* | -1%
CCOC(=O)/C(C#N)=C/c1cc(C)n(-c2ccccc2)c1C | 0% | i | -19 | 9.2µM* | ? | 15%
O=C(Nc1ccccc1Sc1ccccc1)c1cnn2c1NC(=C1CC1)C=C2C(F)(F)F | nt | nt | 8 | nt | nt | nt
C/C(=N/NC(=O)c1cccs1)c1ccc(NC(=O)COc2ccc(Cl)cc2)cc1 | ? | ? | 1 | i | 5.2µM* | 21%
COc1cc(OC)c(NC(=O)Nc2nnc(N(C)C3CCCCC3)s2)cc1Cl | nt | i | nt | i | nt | nt
Cc1nn(-c2ccccc2)c(C)c1/C=N/NC(=O)c1cc(-c2ccccc2)n[nH]1 | ? | 0.41µM* | 8 | ? | ? | -23%
Cc1cccnc1NCc1ccc(O)c2ncccc12 | ? | ? | 6 | ? | ? | -1%
Cc1cccc(N2C(=O)CCC2=O)n1 | -1% | i | 7 | i | 4% | 2%
CC(=O)c1ccc(NS(=O)(=O)c2cccc(S(=O)(=O)c3ccc(Cl)cc3)c2)cc1 | nt | i | nt | i | nt | nt
Cc1oc(-c2ccccc2)nc1CNC(=O)Nc1ccccc1 | nt | i | nt | i | nt | nt
COc1cccc(NC(=O)COC(=O)c2ccccc2C(=O)N(C)c2ccccc2)c1 | -2% | i | -10 | 23µM* | 6% | 7%
Cn1c(=O)c2c(nc(NCc3ccccc3)n2CCCc2ccccc2)n(C)c1=O | -6% | ? | 36 | 2.9µM* | ? | ?
COc1ccc(C(C(=O)NC2CCCC2)N(C(=O)c2snc(-c3ccc(F)cc3)c2N)c2ccccc2)cc1 (centres undefined) | 17% | i | 5 | i | 2% | -1%
CCc1c(C)sc2c1CCN(Cc1ccccc1)C2c1ccccc1 (centres undefined) | nt | ? | nt | i | nt | nt
COc1ccc2c(c1)O[C@H](c1ccc3c(c1)OCO3)[C@@H](O)C2=O | ? | ? | 9 | i | 12% | 0%
COCCNC(=O)C1(C)CCCN(Cc2ccc(-c3ccccc3)o2)C1 (centres undefined) | nt | i | nt | i | nt | nt
